Read-out in assay [1]: CD69, CD69 (gene 969)
Put plainly: BSK_SAg_CD69: BioMAP Diversity Plus: SAg Assay for CD69 Biomarker Activity (AID 2283089).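 As to AC50: cell surface CD69 protein quantified by ELISA with fluorescence detection.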 As to conditions: primary human HUVEC with PBMC; actives raise or lower the signal. Put shortly:
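HUVEC co-cultured with PBMC were dosed with chemical, and CD69 was measured by ELISA with fluorescence read-out 24 h later. Bidirectional curve fitting used DMSO as negative control and activity baseline.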

Read-out in assay [2]: Monocyte Chemoattractant Protein-1 (MCP1), CCL2 (gene 6347)
Put plainly: BSK_SAg_MCP1: BioMAP Diversity Plus: SAg Assay for Monocyte Chemoattractant Protein-1 (MCP1) Biomarker Activity (AID 2283090). The conditions noted are these: primary human HUVEC with PBMC; actives raise or lower the signal. Summed up:
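Values derive from bidirectional fitting of ELISA-measured MCP1 against DMSO controls. Readings were taken 24 h after dosing human vascular endothelial cells co-cultured with peripheral blood mononuclear cells under superantigen stimulation.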

Read-out in assay [3]: E-selectin (Homo sapiens) (UniProt P16581)
Put plainly: BSK_SAg_Eselectin: BioMAP Diversity Plus: SAg Assay for Eselectin Biomarker Activity (AID 2283091). As to conditions: primary human HUVEC with PBMC; actives raise or lower the signal. Put shortly: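 Cell-surface E-selectin is read by ELISA at 24 h in the SAg co-culture of HUVEC and PBMC. Curves are fitted in both directions relative to DMSO. Parallel SRB total-protein staining tracks overt toxicity.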

Read-out in assay [4]: Monokine induced gamma interferon (MIG), CXCL9 (gene 4283)
Put plainly: BSK_SAg_MIG: BioMAP Diversity Plus: SAg Assay for Monokine induced gamma interferon (MIG) Biomarker Activity (AID 2283092). As to conditions: primary human HUVEC with PBMC; actives raise or lower the signal. Put shortly:
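HUVEC plus human PBMC co-culture, chemicals dosed and MIG (CXCL9) quantified by ELISA at 24 h. Bidirectional curve fitting against DMSO as negative control and baseline, so both gain and loss of signal count as activity.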

Assay [5] in a line: BSK_SAg_PBMCCytotoxicity: PBMC Cytotoxicity Assessment in the BioMAP Diversity Plus: SAg Assay (AID 2283093).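 Also: PBMC viability measured as Alamar Blue reduction fluorescence at 546/580 nm; fitted both ways against DMSO so a hit may be loss or gain of signal.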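 As to AC50: PBMC superantigen activated with SEB plus TSST-1 one hour after compound addition.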 The conditions noted are these: primary human HUVEC with PBMC. Put shortly:
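Alamar Blue reduction (6 h, ex/em 546/580 nm) read after 90 h culture of PBMC pre-dosed 1 h then stimulated with SEB plus TSST-1, 20 ng/mL each. Gain or loss of signal fitted relative to DMSO.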

Read-out in assay [6]: Interleukin-8 (IL8), CXCL8 (gene 3576)
Put plainly: BSK_SAg_IL8: BioMAP Diversity Plus: SAg Assay for Interleukin-8 (IL8) Biomarker Activity (AID 2283094). As to conditions: primary human HUVEC with PBMC; actives raise or lower the signal. Put shortly:
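Primary human endothelial cells with PBMC, exposed 24 h; IL-8 determined by ELISA, analysed bidirectionally relative to DMSO.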

A short description of assay [7]: BSK_SAg_Proliferation: Cell Proliferation Assessment in the BioMAP Diversity Plus: SAg Assay (AID 2283095).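 Also: relative cell number as total protein by SRB absorbance in sub-confluent culture.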 The conditions noted are these: primary human HUVEC with PBMC. Summed up: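 A human primary co-culture of umbilical vein endothelium and blood mononuclear cells receives compound; relative cell number is quantified at 96 h by SRB staining and 560 nm absorbance, with DMSO-referenced bidirectional curve fitting.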

Assay [8] is described as follows: BSK_SAg_SRB: Viability Assessment in the BioMAP Diversity Plus: SAg Assay (AID 2283096).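 Also: cells read one day after compound addition; hits may be either gain or loss of signal compared with DMSO.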 The conditions noted are these: primary human HUVEC with PBMC. Put shortly: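 SRB absorbance at 560 nm served as the viability read-out. Cells (HUVEC plus peripheral blood mononuclear cells) were TCA-fixed and stained 24 h post-dosing; activity fitted in both directions against DMSO controls.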

Assay [9] concerns the target human CYP2C9, CYP2C9 (gene 1559) (UniProt P11712). Put plainly: NVS_ADME_hCYP2C9: NovaScreen (NVS) CYP450-related Enzyme Activity (ADME) Assay for human CYP2C9 (AID 2283108; active = hit-call score of the fitted dose curve at least 0.9, where 1 is the maximum). Put shortly:
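Fluorescence readout of CYP2C9 activity (SF9-expressed human enzyme) at 0.75 h. The primary screen used 10 uM in duplicate, with concentration-response follow-up for actives; acetonitrile was the negative control.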

SMILES strings stand for the structures. Inconclusive results are not listed. Where a structure was tested more than once in an assay, its records may differ in their call. The source made the active and inactive calls. The calls were made as follows, unless noted: active = hit-call score of the fitted dose curve at least 0.9, where 1 is the maximum; inactive = score below 0.9.

Chain of E-selectin (Homo sapiens) (P16581 whole entry, looked up): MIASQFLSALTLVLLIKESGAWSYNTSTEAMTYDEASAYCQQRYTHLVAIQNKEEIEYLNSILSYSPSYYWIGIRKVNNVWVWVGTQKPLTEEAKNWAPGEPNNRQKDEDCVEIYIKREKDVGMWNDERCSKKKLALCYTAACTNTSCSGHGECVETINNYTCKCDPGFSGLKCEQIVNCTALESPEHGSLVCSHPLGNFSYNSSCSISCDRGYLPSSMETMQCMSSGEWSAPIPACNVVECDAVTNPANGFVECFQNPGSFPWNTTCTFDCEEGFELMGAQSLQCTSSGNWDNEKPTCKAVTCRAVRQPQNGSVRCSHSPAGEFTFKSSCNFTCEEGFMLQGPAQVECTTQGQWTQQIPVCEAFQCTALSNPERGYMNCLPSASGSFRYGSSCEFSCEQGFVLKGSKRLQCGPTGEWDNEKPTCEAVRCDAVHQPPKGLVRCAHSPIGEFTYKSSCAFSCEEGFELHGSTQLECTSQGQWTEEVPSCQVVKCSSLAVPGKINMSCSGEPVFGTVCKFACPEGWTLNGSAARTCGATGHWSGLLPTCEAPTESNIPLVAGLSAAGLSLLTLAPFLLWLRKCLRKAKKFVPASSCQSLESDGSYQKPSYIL
Chain of human CYP2C9, CYP2C9 (gene 1559) (P11712 whole entry, looked up): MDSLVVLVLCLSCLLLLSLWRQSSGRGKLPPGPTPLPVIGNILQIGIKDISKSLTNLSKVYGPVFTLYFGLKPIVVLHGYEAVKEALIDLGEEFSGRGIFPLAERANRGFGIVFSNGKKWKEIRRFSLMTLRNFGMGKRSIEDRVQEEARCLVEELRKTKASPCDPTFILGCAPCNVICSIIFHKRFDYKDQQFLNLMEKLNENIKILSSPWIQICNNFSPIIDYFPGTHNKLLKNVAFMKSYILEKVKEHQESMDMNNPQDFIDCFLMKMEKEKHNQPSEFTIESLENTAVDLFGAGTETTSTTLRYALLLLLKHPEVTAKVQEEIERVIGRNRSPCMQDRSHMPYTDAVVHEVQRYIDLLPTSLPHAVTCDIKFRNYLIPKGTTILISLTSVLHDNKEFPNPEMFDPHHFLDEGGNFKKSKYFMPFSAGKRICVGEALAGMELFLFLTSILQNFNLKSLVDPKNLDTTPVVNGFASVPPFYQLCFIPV

`CC1(C)Cc2cccc(O)c2O1`: the result in [1], in assay [2], in assay [3], in [4], in assay [5] and in [6] was inactive. Moreover, the result in [7] and in assay [8] was inactive.

In the case of `Nc1ncc([N+](=O)[O-])s1`, the outcome in assay [1], in assay [2], in assay [3], in assay [4], in [5] and in assay [6] was inactive. Further, the result in assay [7] and in assay [8] was inactive.

In general, AC50 refers to the concentration giving half of the maximal activity seen. For `C(=NC1CCCCC1)=NC1CCCCC1`, the AC50 in [1] was 7.97 µM (active); in assay [2], 19.3 µM (active); in assay [3], 3.97 µM (active); in assay [4], 12.6 µM (active); in assay [5], 16.5 µM (active); in [6] it was 3.97 µM (active). Besides, the AC50 in assay [7] was 0.499 µM (active); in assay [8], 30 µM (active).

For `CC(=O)C(Cl)C(=O)N(C)C` (stereo not drawn), the AC50 in assay [1] was 16.7 µM (active); in [2], 20 µM (active); in assay [3] it was 25.4 µM (active); in assay [5], 7.81 µM (active); in [6] it was 14.1 µM (active); in assay [7], 20 µM (active). Besides, the outcome in assay [4] and in assay [8] was inactive.

Regarding `CCN1CCC2(CC1)COc1cc3c(cc12)N(C(=O)c1ccc(-c2ccc(-c4nnc(C)o4)cc2C)cc1)CC3`, the AC50 in assay [1] is 12 µM (active); in [2], 12.6 µM (active); in assay [3], 13.3 µM (active); in [4] it was 30.8 µM (active); in assay [5], 12.6 µM (active); in assay [6], 12.3 µM (active). Also, the AC50 was 6.95 µM (active) in assay [7] and 12.7 µM (active) in assay [8].

For the compound `NC(=S)Nc1ccccc1`, the outcome in assay [1], in assay [2], in [3], in assay [4], in assay [5] and in [6] was inactive. For the same compound, the result in assay [7] and in assay [8] was inactive.

Take `Cc1ccccc1N`: the result in [1], in [2], in assay [3], in assay [4], in assay [5] and in [6] was inactive. Besides, the outcome in [7] and in assay [8] was inactive.

In the case of `C[C@]12CCC(=O)C[C@@H]1CC[C@@H]1[C@@H]2CC[C@]2(C)[C@@H](O)CC[C@@H]12`, the outcome in assay [1], in [3], in assay [4], in assay [5], in [6] and in assay [7] was inactive. Besides, the AC50 in assay [2] was 28.2 µM (active); in assay [8], 25.7 µM (active).

For `COC(=O)c1sccc1S(=O)(=O)NC(=O)Nc1nc(C)nc(OC)n1`, the outcome in assay [1], in assay [2], in assay [3], in assay [4], in assay [5] and in assay [6] was inactive. Also, the result in assay [7] and in assay [8] was inactive.

Turning to `Oc1c(I)cc(I)cc1I`, the concentration at half-maximal activity (AC50) in assay [1] was 29.4 µM (active); in [2], 32.3 µM (active); in assay [3], 14.7 µM (active); in assay [4], 34.2 µM (active); in [6], 34.3 µM (active); in assay [7] it was 31.9 µM (active). For the same compound, the AC50 in assay [8] was 20 µM (active). In addition, the outcome in assay [5] was inactive.

For `COP(=S)(OC)Oc1c(Cl)cc(C)cc1Cl`, the result in assay [1], in assay [2], in assay [3], in assay [4], in assay [5] and in assay [6] was inactive. In [8], the outcome was inactive. Besides, the AC50 in [7] was 31.6 µM (active).

For the compound `CCNc1nc(NC(C)(C)C)nc(SC)n1`, the AC50 in assay [1] is 14.6 µM (active). Also, the result in assay [2], in [3], in assay [4], in assay [5], in assay [6] and in assay [7] was inactive. The outcome in assay [8] was inactive.

Regarding `COC[C@H](C)N(C(=O)CCl)c1c(C)csc1C`, the outcome in [1], in assay [2], in assay [3], in assay [4], in assay [5] and in assay [6] was inactive. Further, the result in assay [7] and in [8] was inactive.

As to `O=C(O)C(F)(F)C(F)(F)C(F)(F)C(F)(F)C(F)(F)C(F)(F)F`, the result in [1], in assay [2], in [3], in assay [4], in assay [5] and in assay [6] was inactive. Further, the result in [7] and in assay [8] was inactive.

On to `CCCCC(CC)CO[N+](=O)[O-]` (stereo not drawn), for which the outcome in [1], in assay [2], in assay [3], in assay [4], in assay [5] and in [6] was inactive. The result in assay [7] and in [8] was inactive.

Consider `O=C(O)CCC(F)(C(F)(F)F)C(F)(F)F`, for which the outcome in assay [1], in assay [2], in [3], in assay [4], in [5] and in assay [6] was inactive. Moreover, the result in assay [7] and in assay [8] was inactive.

Turning to `O=C(O)C(F)(F)C(F)(F)C(F)(F)C(F)(F)C(F)(F)C(F)(F)C(F)(F)C(F)(F)C(F)(F)C(F)(F)F`, the AC50 in assay [1] is 30.5 µM (active); in [2] it was 35.1 µM (active); in [3], 35.3 µM (active); in assay [4] it was 34.9 µM (active); in assay [5], 31.5 µM (active); in [6], 26.8 µM (active). For the same compound, the AC50 was 32.8 µM (active) in assay [7], 29.4 µM (active) in [8] and 1.58 µM (active) in assay [9]. The result in assay [1], in assay [2], in assay [3], in assay [4], in assay [5] and in assay [6] was inactive. The outcome in assay [7] and in assay [8] was inactive.

Take `O=Cc1cccc(Oc2ccccc2)c1`: the outcome in assay [1], in assay [2], in assay [3], in assay [4], in [5] and in [6] was inactive. Besides, the outcome in assay [7] and in [8] was inactive.

The record behind these values is PubChem BioAssay (EPA / NIEHS).
